# Hit rate of the full screen: of about 52,000 compounds, about 1,700 (3.3%) were called active. This excerpt belongs to a sample that is enriched for actives. A number with no mark means an inactive call. No stated cut-off is given here; in the data, active means survival mostly below about 52% (no sharp cut-off); inactive means mostly above about 56%.
# Tested on: Wild type
# Assay: S. aureus survival, RN4220 and DeltatarO strains – OD600, teichoic acid synthesis inhibitors, primary screen (AID 463173)
# Conditions: S. aureus RN4220 wild type/DeltatarO growth, OD600, 18 h, hits give low values, screened at 18.75 µg/mL (by protocol)
row,SMILES,survival
1,CCNC(=O)c1cnc2c(-c3ccccc3)c(C)nn2c1C,0% (active)
2,Cc1ccccc1C(=O)NCc1ccc2c(c1)CCN2C(=O)c1ccccc1,71%
3,CCOC(=O)c1cccc(NC(=O)CCc2c(C)nn(-c3ccc(N4CCCCC4)nn3)c2C)c1,95%
4,CC1CC(C)N(C(=O)c2cc(-c3ccccc3)on2)C(C)C1 (stereo not given),129%
5,O=C(Nc1ccc2nn(-c3ccccc3)nc2c1)c1cc2ccccc2o1,80%
6,Cc1nn2c(-c3cccc(NC(=O)c4ccc(Cl)cc4)c3)nnc2c2ccccc12,113%
7,CCOc1ccc(CNS(=O)(=O)c2ccc3c(c2)CC(C)N3C(C)=O)cc1OC (stereo not given),70%
8,COc1ccc(Cn2c(SCc3ccc(C(=O)NCc4ccc(C)cc4)cc3)nc3cccnc32)cc1,85%
9,O=C(c1ccc(F)cc1)n1nc(-c2ccccc2)nc1NCc1ccco1,9% (active)
10,COc1ccc(CCN2CC(C(=O)NCCc3ccc(C)cc3)CC2=O)cc1OC (stereo not given),60%
11,CSc1nc2sc3c(c2c(=O)n1Cc1ccccc1)CCC(C(C)(C)C)C3 (stereo not given),113%
12,Cc1ccc(C(=O)CC2(O)C(=O)N(CCc3ccccc3)c3ccc(Cl)cc32)cc1 (stereo not given),3% (active)
13,Cc1ccc(-c2nn3c(-c4ccccc4)nnc3c3ccccc23)cc1,76%
14,COc1ccc(C2C(C(=O)Nc3ccc(C)cc3C)=C(C)Nc3nc4ccccc4n32)c(OC)c1 (stereo not given),65%
15,Cc1nn(CC(=O)NCCc2ccc(Cl)cc2)c(=O)c2cc3cc(F)ccc3n12,74%
16,CCOC(=O)c1noc2ncn(CC(=O)Nc3ccc(C)c(F)c3)c(=O)c12,72%
17,COc1ccc(CCNC(=O)C(=O)NCC(c2ccc3c(c2)OCO3)N2CCOCC2)cc1 (stereo not given),0% (active)
18,O=C(NCCc1ccc(Cl)cc1)c1ccc2c(c1)N(Cc1ccc(F)cc1)C(=O)CS2,10% (active)
19,CC(C)(C)C(=O)NCCc1nc2ccccc2n1CCCCOc1ccc(Cl)cc1,28%
20,CC1(C)Cc2nc3sc4c(N5CCOCC5)ncnc4c3cc2CO1,97%
21,COc1cccc(CNC(=O)CCCN2C(=O)CSc3c2c(C)nn3-c2ccccc2)c1,89%
22,Cc1ccc(Cl)cc1N1CCN(CCCNC(=O)c2ccc3nc(N4CCCCC4)sc3c2)CC1,45%

row,SMILES,survival
1,COc1ccc(Cn2ccc3nc(C)c(C(=O)Nc4ccc(OC)cc4)cc3c2=O)cc1,85%
2,Cc1ccccc1-c1nc(CS(=O)CC(=O)NCCc2ccc(Cl)cc2)c(C)o1 (stereo not given),128%
3,CCSc1oc(-c2ccc(F)cc2)nc1S(=O)(=O)c1ccc(C)cc1,41%
4,COC(=O)c1cc(S(=O)(=O)N2CCN(c3ccc(OC)cc3)CC2)c[nH]1,85%
5,CCc1ccccc1NS(=O)(=O)c1ccc2[nH]cc(C(=O)N3CCCCC3)c(=O)c2c1,127%
6,Cc1ccc(CNC(=O)c2ccc3c(c2)NC(=O)C(CS(=O)(=O)Cc2cccc(F)c2)N3)cc1 (stereo not given),117%
7,Cc1ccc(-c2cc(C(=O)Nc3c(C(=O)c4ccc(C)c(F)c4)oc4ccccc34)no2)cc1,93%
8,Cc1cccc(Cn2c(-c3ccccc3)nc3ccccc32)c1,26% (active)
9,CCOC(=O)Cn1c(=O)n(CC2CCCO2)c2nc(-c3ccc(OCC)cc3)nc(C(N)=O)c21 (stereo not given),-4% (active)
10,COc1ccc(C(C)=O)cc1CSc1nc(NCc2ccc(Cl)cc2)c2ccccc2n1,0% (active)
11,CCN1CCN(c2cc(C)c3cc(NC(=O)/C=C/c4cccc(OC)c4OC)ccc3n2)CC1,83%
12,Cc1cc(C)nc(N2CCC(C(=O)Nc3nnc(C(C)C)s3)CC2)n1,107%
13,CCC(=O)C1=C(c2ccccc2)N(C(=O)CC)n2c(nnc2C2CCCCC2)S1,14% (active)
14,COc1ccc(-c2oc3ncn4nc(-c5cccc(C)c5)nc4c3c2-c2ccc(OC)cc2)cc1,68%
15,Cc1ccccc1NC(=O)C(=O)NCC1(c2ccccc2)CCCC1,94%
16,CCOc1ccccc1NC(=O)N1CCC(N2CCN(Cc3ccccc3)C(=O)C2=O)CC1,68%
17,CCc1cccc2c(-c3ccccc3)nc(SCC(=O)Nc3ccccc3)nc12,88%
18,COc1ccc(/C=C\c2onc(C)c2S(=O)(=O)N2CCC(C(=O)Nc3ccccc3OC)CC2)cc1,116%
19,COc1cccc(N2CCN(C(=O)CCn3nc(C)c(S(=O)(=O)N4CCCC4)c3C)CC2)c1,76%
20,Cc1ccc(S(=O)(=O)Cc2nc(-c3ccc(C(=O)NCCCOC(C)C)cc3)oc2C)cc1,75%
21,CCC1CN(C(=O)N2CCC(C(=O)NCc3cccc(OC)c3OC)CC2)c2cc(C)ccc2O1 (stereo not given),106%
22,CSc1ncc(C(=O)NCc2ccc(C)cc2)c(-c2ccccc2)n1,-2% (active)

row,SMILES,survival
1,O=C(CSc1nc2c([nH]c3ccccc32)c(=O)n1-c1ccccc1F)Nc1cccc(C(F)(F)F)c1,71%
2,COCCNC(=O)c1ccc2c(=O)n(CCOC)c(SCC(=O)c3c[nH]c4ccccc34)nc2c1,-1% (active)
3,CCOc1cc(C#N)c(NC(=O)c2ccc(OC)c(S(=O)(=O)N3CCCCC3)c2)cc1OCC,75%
4,CC1CCc2c(sc3nnn(Cc4ccccc4)c(=O)c23)C1 (stereo not given),0% (active)
5,CCS(=O)(=O)c1oc(-c2ccc(F)cc2)nc1S(=O)(=O)c1ccc(Br)cc1,-1% (active)
6,COc1ccc(-c2nc3sc(CCNC(=O)C(=O)Nc4ccccc4C#N)c(C)n3n2)cc1,85%
7,Cn1c(-c2ccc(NC(=O)c3ccccc3)cc2)n[nH]c1=S,113%
8,CCc1ccccc1Nc1nn2c(=O)c3ccc(C(=O)NCc4ccc(C)cc4)cc3nc2s1,92%
9,O=S(=O)(c1ccccc1)c1nnn2c1nc(NCc1ccc(Cl)cc1)c1sccc12,88%
10,Cc1c(Cl)cccc1NC(=O)Cn1cnc2nc3c(cc2c1=O)CCCC3,131%
11,CCc1ccc(Nc2ncnc3sc4c(c23)CCCC4)cc1,68%
12,COc1cccc(CNC(=O)c2cc3c(s2)-c2ccccc2OC3)c1,65%
13,OCc1nc2ccccc2n1Cc1ccccc1Cl,111%
14,CCN(C(=O)CSc1nnc(-c2ccc(Cl)cc2)o1)c1ccccc1,66%
15,Cc1cccn2c(=O)cc(CSc3nnc(NC(=O)COc4ccccc4)s3)nc12,71%
16,CCOc1cc(CNc2ccc(O)cc2)cc(Cl)c1OCc1ccccc1,-5% (active)
17,CC(C)c1ccc(C2=CC(c3cccc(Cl)c3)n3ncnc3N2)cc1 (stereo not given),-3% (active)
18,Cc1ccc(C)c(Oc2nc3c(c(=O)n(C)c(=O)n3C)n2Cc2ccccc2)c1,73%
19,CCCSc1nc2sc3c(c2c(=O)n1-c1ccc(C)c(Cl)c1)CCN(C(C)=O)C3,87%
20,O=C(NCCc1nc2ccccc2n1Cc1ccccc1F)c1ccc(F)cc1,82%
21,C=CCc1ccccc1OCCSc1nc(-c2ccc(C(C)(C)C)cc2)nc2cc(=O)[nH]n12,0% (active)
